Source: PubChem
MITF primary: blocks human microphthalmia-associated transcription factor; inhibition, % at 2.6 µM; AlphaScreen MITF homodimerization, bead proximity signal; 0.91% of 650,000 active; AID 1259374; O75030; in the data active = inhibition above about 50%
Target sequence (O75030 whole entry, looked up): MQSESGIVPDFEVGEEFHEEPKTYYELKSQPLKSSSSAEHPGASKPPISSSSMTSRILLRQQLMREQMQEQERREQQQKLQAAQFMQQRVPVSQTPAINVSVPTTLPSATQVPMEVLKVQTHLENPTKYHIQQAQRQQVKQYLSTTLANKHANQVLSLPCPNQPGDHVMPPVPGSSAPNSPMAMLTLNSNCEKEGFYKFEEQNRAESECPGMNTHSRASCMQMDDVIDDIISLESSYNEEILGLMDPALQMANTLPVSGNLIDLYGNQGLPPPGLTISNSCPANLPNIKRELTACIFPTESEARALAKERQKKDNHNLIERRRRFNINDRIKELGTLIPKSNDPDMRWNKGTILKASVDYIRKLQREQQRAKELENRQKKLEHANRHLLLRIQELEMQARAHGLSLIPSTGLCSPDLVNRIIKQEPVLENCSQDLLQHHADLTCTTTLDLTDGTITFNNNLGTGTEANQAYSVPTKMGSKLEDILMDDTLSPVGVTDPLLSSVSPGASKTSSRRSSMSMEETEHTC
TEAD-YAP inh: TEAD-YAP interaction inhibition; AID 1259422; 1.4% of 640,000 active; inhibition, % at 9.12 µM; HEK-TIYL cells, TEAD-Gal4/YAP UAS-luciferase luminescence; in the data active = inhibition above about 32%
FBW7 activator: activators of human E3 ligase FBW7. Q969H0. normalized activity (activation), % at 26.1 µM. AID 1259310. AlphaScreen FBW7–phospho-cyclin E peptide binding, activator screen. 0.13% of 650,000 active; in the data active = normalized activity above about 1.9%;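 note: purified mutant Fbw7 with reduced substrate affinity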
GPR151 activ: human GPR151 activation; PathHunter beta-arrestin GPR151 cells, luminescence; 1% of 650,000 active; Q8TDV0; activation, % at 11.2 µM; AID 1508602; in the data active = activation above about 4.9%
GPR151 conf act: confirmation of human GPR151 activators; 6,700 tested, under 10 active; activation, % at 11.2 µM; AID 1508609; GPR151 PathHunter beta-arrestin cells, luminescence, 90 min; % of EA-reagent control over plate median; shares compounds with GPR151 activ;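 active = mean percent activation across replicates above the confirmation screen cutoff of 4.91%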
GPR119 counter: GPR119 activation, counter-screen for GPR151 activators. AID 1508611. shares compounds with GPR151 activ. 0.3% of 6,700 active. activation, % at 11.2 µM. GPR119 PathHunter beta-arrestin cells, luminescence, 90 min; 0 = compound-well median, 100 = enzyme-acceptor control;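 active = mean percent activation in the counterscreen above 29.09%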;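 note: counterscreen on off-target GPR119 to flag nonselective hits from the GPR151 activator screen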
Numbers stand for hits; i = inactive; nt = not tested or not shown; ! = a repeat was not active. An excerpt weighted towards active compounds, which were near 3.5% of everything screened.

SMILES	MITF primary	TEAD-YAP inh	FBW7 activator	GPR151 activ	GPR151 conf act	GPR119 counter
Cc1ccc(NC(=O)c2cccs2)cc1NC(=O)c1cnccn1	i	i	i	5.9	i	i
O=C1C2CC(c3ccccc3)=C3C4C=CC(C5C(=O)N(c6ccc(Cl)c(Cl)c6)C(=O)C45)C3C2C(=O)N1c1ccc(Cl)c(Cl)c1 (stereo not given)	i	i	i	i	nt	nt
CC(=O)c1c(C)[nH]c(C(=O)OCC(=O)Nc2ccc(C)cc2[N+](=O)[O-])c1C	i	i	i	i	nt	nt
Cc1c(C(=O)NCc2ccc3c(c2)OCO3)sc2nc(-c3cccc([N+](=O)[O-])c3)cn12	i	i	i	i	nt	nt
COc1ccc(CCNS(=O)(=O)c2ccc(S(=O)(=O)N3CCOCC3)cc2)cc1	i	i	i	5.6	i	i
CCc1ccccc1N(CC(=O)NC1CC2CCC1C2)S(C)(=O)=O (stereo not given)	i	i	i	5.6	i	i
Cc1nnc(NC(=O)C(C)N2CCN(C)CC2)s1 (stereo not given)	i	i	i	i	nt	nt
COCCCN1C(=O)/C(=C/c2ccc(C)cc2)SC1=S	i	i	i	i	nt	nt
COc1ccc(-c2cn3c(C)c(C(=O)Nc4ccccc4)sc3n2)cc1	i	i	i	i	nt	nt
O=C(Nc1ccc(Cl)cc1)/C(=C/c1cccc([N+](=O)[O-])c1)NC(=O)C1CCCCC1	i	i	i	6.2	i	i
O=C(Cc1cc2ccccc2[nH]1)N/N=C/c1ccc(O)cc1	i	i	i	i	nt	nt
COc1ccc(S(=O)(=O)NCC2CCCN(CCCn3cccn3)C2)cc1 (stereo not given)	i	i	i	i	nt	nt
COc1cccc(CCN2C(=O)CCC2CCNCc2cccc(F)c2)c1 (stereo not given)	i	i	i	5.1	i	i
C=CCNC(=O)C1CCN(S(=O)(=O)c2ccc(Br)cc2)CC1	i	i	i	5.7	i	i
COC(=O)C(CCCCNC(=O)c1ccccc1)NC(=O)c1ccccc1 (stereo not given)	i	i	i	i	nt	nt
O=C1CCc2cc(S(=O)(=O)N3CCC(C(=O)Nc4cccc(F)c4)CC3)ccc2N1	i	i	i	i	nt	nt
CCCCCCc1cc(O)c2c(C)cc(=O)oc2c1	i	i	i	7.0	i	i
CCCOc1cc2oc(=O)cc(C)c2cc1Cl	i	i	i	5.4	i	i
N#C/C(=C\c1ccc(OCC(=O)O)cc1)C(N)=S	i	i	i	6.4	i	i
C=CCOc1ccc(/C=C2/SC(=Nc3cccc(C(=O)O)c3)NC2=O)cc1OC	i	i	i	i	nt	nt
COc1ccc(C(O)C(C)c2nc3ccccc3n2C)cc1 (stereo not given)	i	i	i	6.3	i	i
COc1ccccc1C(=O)NC1(C(F)(F)F)NC(=O)N(c2ccc(C)c(C)c2)C1=O (stereo not given)	i	i	i	7.3	i	i
CCc1c(C)c2ccc(OCC(=O)OC)c(C)c2oc1=O	i	i	i	5.1	i	i
CCCCC(CC)CNC(=O)C(=O)NC1CC1 (stereo not given)	i	i	i	i	nt	nt
CC(C)CCNC(=O)c1ccc(N(Cc2ccccc2Cl)S(C)(=O)=O)cc1	i	i	i	7.9	i	i
SMILES	MITF primary	TEAD-YAP inh	FBW7 activator	GPR151 activ	GPR151 conf act	GPR119 counter
O=C(O)COc1ccc(NC(=O)CN2C(=O)c3ccccc3C2=O)cc1	i	i	i	i	nt	nt
COc1cccc(N2CCN(C(=O)C3=C(C)C(=O)OC34CCCCC4)CC2)c1	i	i	i	5.6	i	i
CN(C)CC(C)(C)CN(CCC#N)S(=O)(=O)c1cccc2nsnc12	i	i	i	5.0	i	i
O=C1N=C(N2CCCC2C(=O)O)S/C1=C\c1ccco1 (stereo not given)	i	i	i	11	i	i
Cc1ccccc1NC(=O)CN(C)S(=O)(=O)c1cc2c(cc1Cl)NC(=O)CO2	i	i	i	i	nt	nt
CCCN(CCC)CCCNC(=O)c1nn(-c2ccc(OC)cc2)c(=O)c2ccccc12	i	i	i	i	nt	nt
COc1cccc(C(=O)Nn2c(-c3cccc(OC)c3)nc3ccccc3c2=O)c1	i	i	i	i	nt	nt
O=C(NNC(=O)c1cccnc1)c1ccccc1	i	i	i	i	nt	nt
C/C(=N/NC(N)=S)c1ccccc1[N+](=O)[O-]	i	i	i	5.6	i	i
